This passage reports binding signal results from article PMC7819943, “Rice protein-binding microarrays: a tool to detect cis-acting elements near promoter regions in rice”.

Whole data set: some 68,000 sequences, median “fluorescence intensity (a.u.)” near 9,100, cut for the highest 2% near 16,000. The sample holds the highest values, similar sequences and a random draw of the others, so the mix is not that of the screen.

This experiment deals with OsWRKY34 (Oryza sativa, UniProt Q0JBA9 1-250). Nature of the experiment: protein-binding microarray (RPBM); PBS, 2% BSA, 51.3 ng/ul salmon testes DNA, 50 uM zinc acetate, 200 nM TF, 25 C, 1 h; high values mean tight binding. The following applies: protein: recombinant; tags: N-terminal polyhistidine and DsRed monomer fusion (pET32a); label: CyDye5-dUTP incorporated in the synthesized complementary strand; 3' TTTTT single-stranded linker to array surface; dsDNA, one strand shown. In outline: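 A custom Agilent array was converted to double-stranded form by primer extension with Cy5-dUTP and blocked with 2% BSA. Protein at 200 nM in PBS with 2% BSA, salmon testes DNA and 50 µM zinc acetate was applied for 1 h at 25 °C, followed by washing. The proteins were polyhistidine–DsRed N-terminal fusions of transcription factors, expressed in E. coli BL21-CodonPlus and Ni–NTA-purified. The binding signal is per-feature fluorescence intensity (arbitrary units) from an Axon 4000B scanner.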
Chain of OsWRKY34 (Q0JBA9 entry or part of it): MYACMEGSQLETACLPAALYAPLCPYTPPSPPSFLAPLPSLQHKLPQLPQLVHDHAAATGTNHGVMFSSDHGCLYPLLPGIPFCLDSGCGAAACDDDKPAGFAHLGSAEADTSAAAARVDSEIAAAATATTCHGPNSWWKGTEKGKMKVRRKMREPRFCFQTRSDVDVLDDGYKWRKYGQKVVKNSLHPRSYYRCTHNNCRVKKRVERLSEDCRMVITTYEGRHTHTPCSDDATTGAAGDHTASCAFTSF
For the sequence “CGCACTGGCGGGGCTTGGAGCTGGGGTTTCTAGGGTTTGGCGGAGTCACCTAGTGCAG”, the binding signal is 8980 fluorescence intensity (a.u.).
To “TCAGTGTCGGCCGCGATGTCTTTGCAGCTTTGCTGGTTTTCGGAGTCACCTAGTGCAG” belongs 8090 fluorescence intensity (a.u.).
For “TCCACGTTCACTTATCAGCCCCAACGTCTTAGCTTCCGATCGGAGTCACCTAGTGCAG” the value was 9260 fluorescence intensity (a.u.); for “GGGATGGATGGAGGCGGCGGTGCTGAGGTGGTGGGACTGTCGGAGTCACCTAGTGCAG”, 8460 fluorescence intensity (a.u.).
For the sequence “GGTGGGACGTGGTGGGCGTCAAGGCGGCGGTGGGAGGGGACGGAGTCACCTAGTGCAG”, the binding signal was 20400 fluorescence intensity (a.u.).
For “TGGTGTAGGGTTATGATTGGATGAGTAGTGGAGGTAGGTACGGAGTCACCTAGTGCAG” the value was 9780 fluorescence intensity (a.u.).
For “TTGAATTGAATTATTATGCTCATCGCTTTCGCATAACCTCCGGAGTCACCTAGTGCAG” the value was 8320 fluorescence intensity (a.u.).
“TTTTTTTTTCATCGATGCTTATTTTTTCAGCCTTTACTTTCGGAGTCACCTAGTGCAG”: the binding signal was 8640 fluorescence intensity (a.u.).
Regarding “CAGATTGTTTTCCATGATTCTTAGCCTCTCTGATGTTTGACGGAGTCACCTAGTGCAG”, the binding signal is 9640 fluorescence intensity (a.u.).
Take “TCATATATGAGTTTGTGGGTGTGGGTGTTTGCGAGCTTTTCGGAGTCACCTAGTGCAG”: the binding signal is 30700 fluorescence intensity (a.u.).
Consider “GACACCACATAAAGACACCCATCCCCGTGATCAACTACCTCGGAGTCACCTAGTGCAG”, for which the binding signal is 8320 fluorescence intensity (a.u.).
Turning to “GCGGAGGAGGGCGGGAGGAAGCGGGTGGCGGCGGCGGAGTCGGAGTCACCTAGTGCAG”, the binding signal was 10900 fluorescence intensity (a.u.).
On to “TATATATATATATATATATATATATAGAAATTAAGTCAAACGGAGTCACCTAGTGCAG”, for which the binding signal is 8940 fluorescence intensity (a.u.).
In the case of “GCTGACTTCATCTTCATTTTAATATATCTCAAACACCACGCGGAGTCACCTAGTGCAG”, the binding signal was 10200 fluorescence intensity (a.u.).
Take “TAAGACGAATGGTCAAATATGTGCTAAAAAGTCAACGGTGCGGAGTCACCTAGTGCAG”: the binding signal was 13100 fluorescence intensity (a.u.).
Regarding “AAGCCAACCCAACCCGCACCTTCTCGCTGCTTCTACTACTCGGAGTCACCTAGTGCAG”, the binding signal is 13100 fluorescence intensity (a.u.).
For “TGGGGTGGGTGCCCGGAGCTTTGATGCGCGTGGCCGCCGGCGGAGTCACCTAGTGCAG”, the binding signal is 12400 fluorescence intensity (a.u.).
For “GCCGCCACCGCAACCTACCGCCGCCGCGGCAAGCCCAAGCCGGAGTCACCTAGTGCAG”, the binding signal is 8960 fluorescence intensity (a.u.).
In the case of “TCACCACTGCTGCTCTCGCTGCCGTCCTTGTTCTTCGCGCCGGAGTCACCTAGTGCAG”, the binding signal is 8110 fluorescence intensity (a.u.).
In the case of “CTAAAATTTCCTTATGTTTTCTTCTTCTTCTAGTTATGTGCGGAGTCACCTAGTGCAG”, the binding signal was 8800 fluorescence intensity (a.u.).
For the sequence “TTTTCATCTGAGCTTATGTTCCAACTTTTATTTTTAATCACGGAGTCACCTAGTGCAG”, the binding signal was 8780 fluorescence intensity (a.u.).
As to “TCTTCGTCGACACCACCCCAGCCGGTGTCCCCACGCGCTCCGGAGTCACCTAGTGCAG”, the binding signal is 10100 fluorescence intensity (a.u.).
For the sequence “CCATTCTTTCATCTCGCTTCACCTCATCGCCATTGCCATCCGGAGTCACCTAGTGCAG”, the binding signal is 8810 fluorescence intensity (a.u.).
On to “TATTTTAATGTATGACGCCGTTGACTTTTTAATCAATGTTCGGAGTCACCTAGTGCAG”, for which the binding signal was 29100 fluorescence intensity (a.u.).
For the sequence “GCGCCGTCCCTTCGGGCCCACAAGCCGTCCACCCACTTCCCGGAGTCACCTAGTGCAG”, the binding signal was 11300 fluorescence intensity (a.u.).
For “TGGTTCTTGCTCTTGTTCTTGCTGCTGCTGCTTTTGCTCTCGGAGTCACCTAGTGCAG”, the binding signal is 9380 fluorescence intensity (a.u.).
For the sequence “GCAACCTCAGGATGCTCCACGAGCTTTCTCTTAGCTACAACGGAGTCACCTAGTGCAG”, the binding signal is 17000 fluorescence intensity (a.u.).
For “TTTGACACCGTTGACTTTTTAGTACGTATTTGATCATTCGCGGAGTCACCTAGTGCAG”, the binding signal was 33800 fluorescence intensity (a.u.).
On to “GTGTATTCTACTTAGTAATTTACTTGGCTTGAATTTTTTTCGGAGTCACCTAGTGCAG”, for which the binding signal was 28900 fluorescence intensity (a.u.).
For “GGGGAGGGAAGGGATGGATCGGATGCGGGTTCGGGCGGTTCGGAGTCACCTAGTGCAG” the value was 8910 fluorescence intensity (a.u.).
For “CAGTGTAGGGGAGAGAGAGAGAGAGTGGGGTAGAGGGATGCGGAGTCACCTAGTGCAG” the value was 8980 fluorescence intensity (a.u.).
Turning to “TTGCTTGTTGATTGATTCGTTTTTGTCAATTTTGAAGTTTCGGAGTCACCTAGTGCAG”, the binding signal was 8470 fluorescence intensity (a.u.).
For the sequence “CCACCACCACCACGCCACGGCAGCCGCACCGCACCGCACCCGGAGTCACCTAGTGCAG”, the binding signal is 8390 fluorescence intensity (a.u.).
In the case of “GAGTAGTTCGCTTTGGCAGTATGGCATTTGTACACGCTCACGGAGTCACCTAGTGCAG”, the binding signal was 8660 fluorescence intensity (a.u.).
Regarding “TGTTTGACCGTTCGTCTTATTAAAATTTTTTTGTGAAATACGGAGTCACCTAGTGCAG”, the binding signal was 8610 fluorescence intensity (a.u.).
Consider “GTTAGGCATGCTGCTTGTTTATTTTTTTTCAAGTTGAGAACGGAGTCACCTAGTGCAG”, for which the binding signal is 8140 fluorescence intensity (a.u.).
For “GCCCTCGTCGTCGTCCGACCACCCGATCCCGACGAGAACCCGGAGTCACCTAGTGCAG” the value was 8690 fluorescence intensity (a.u.); for “TTTTCGTGTTCGGGTTTGGGTTTGAGTGCCGCATCTGCAACGGAGTCACCTAGTGCAG”, 21500 fluorescence intensity (a.u.).
To “ATGGTCAAACATGTGCTAAAAAGTCAACGGTGTCAAACATCGGAGTCACCTAGTGCAG” belongs 17700 fluorescence intensity (a.u.); to “CTCTTTTTTTTTCTTCCACTACGCTCCAAAACTTCTCTCCCGGAGTCACCTAGTGCAG”, 8790 fluorescence intensity (a.u.).
“TTGGTAGAGTTGTCCGTTTGGATTTTGGCCTCCCTTTTTTCGGAGTCACCTAGTGCAG”: the binding signal was 8380 fluorescence intensity (a.u.).
As to “GTGGCCTTTGGGAGCGGTGACCTGCTGCTCCATCCTTCATCGGAGTCACCTAGTGCAG”, the binding signal is 9620 fluorescence intensity (a.u.).
